Sampled rows, rich in hits. Any-hit rate of the full collection: about 4.6%.
FAS TE block = inhibitors of human fatty acid synthase thioesterase domain. AID 602261. hit rate 0.67% among 360,000. P49327. recombinant FAS-TE, OMFH fluorogenic substrate, fluorescence endpoint. inhibition, % at 15 µM;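 active = compounds whose normalised, plate-corrected inhibition of enzyme fluorescence in the single-dose primary screen is 50% or more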
KLK7 zymogen act = activators of human kallikrein-7 zymogen. P49862. purified proKLK7, EDANS-DABCYL substrate fluorescence; 100% is mature enzyme control, 0% vehicle. activation, % at 7 µM. hit rate 0.9% among 370,000;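 active = activation above the mean of all tested compounds plus 3 SD, computed per campaign excluding outliers beyond control limits, cut at about 13% in these data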
ADAM17 inh = inhibits human ADAM17 | P78536 | recombinant ADAM17, EDANS/DABCYL FRET peptide cleavage | inhibition, % at 6.95 µM | hit rate 0.83% among 370,000;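 active = inhibition above the mean of compounds lying between control limits plus 3 SD, set per campaign, cut at about 8.5% in these data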
ADAM10 inh = ADAM10 inhibition, QFRET primary screen. recombinant ADAM10, EDANS/DABCYL FRET peptide cleavage, 3 h. AID 720582. hit rate 0.62% among 370,000. O14672. inhibition, % at 7 µM;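 active = inhibition above a per-campaign cutoff equal to the mean of compounds falling between control-based bounds plus 3 SD, cut at about 20% in these data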
Target sequence (O14672 214-748 limits assumed): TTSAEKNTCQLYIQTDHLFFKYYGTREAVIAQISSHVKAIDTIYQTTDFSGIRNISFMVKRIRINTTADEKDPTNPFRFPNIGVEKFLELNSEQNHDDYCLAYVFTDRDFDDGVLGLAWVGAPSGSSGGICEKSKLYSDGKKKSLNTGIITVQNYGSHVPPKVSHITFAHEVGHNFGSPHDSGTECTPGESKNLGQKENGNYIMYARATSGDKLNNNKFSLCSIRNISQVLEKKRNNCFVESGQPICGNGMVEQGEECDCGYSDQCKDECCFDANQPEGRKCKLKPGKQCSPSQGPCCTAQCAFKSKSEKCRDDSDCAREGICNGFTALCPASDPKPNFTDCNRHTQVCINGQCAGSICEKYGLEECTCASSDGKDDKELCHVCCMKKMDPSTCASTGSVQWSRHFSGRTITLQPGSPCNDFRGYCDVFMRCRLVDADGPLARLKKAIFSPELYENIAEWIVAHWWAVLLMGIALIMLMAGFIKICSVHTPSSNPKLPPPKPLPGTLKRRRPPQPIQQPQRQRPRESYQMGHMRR
GRIN3A LBD mod = NR3A (human) ligand-binding domain modulation | hit rate 2.5% among 340,000 | Tm shift relative to glycine control, % at 25 µM | NR3A LBD differential scanning fluorimetry, Tm shift; 0% = protein alone, 100% = glycine-bound protein;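 active = melting temperature shift of at least 10% of the positive control shift, at one fixed dose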
A number is an active result; . = inactive; / = not tested or not shown.

SMILES	FAS TE block	KLK7 zymogen act	ADAM17 inh	ADAM10 inh	GRIN3A LBD mod
Cc1ccccc1-c1ccc2c(c1)[C@@H]1C[C@H](N(C)C(=O)c3ccco3)[C@H]([C@H](C)O)CN1CC2	/	.	.	.	/
O=C(O)COc1cccc2nsnc12	.	.	.	.	.
Cc1cc(C)c(C#N)c(SCCS(=O)(=O)Cc2ccc(Cl)cc2)n1	.	.	.	.	18
CCOC(=O)c1c(N)sc(C(=O)Nc2ccc3c(c2)OCO3)c1C	.	.	.	.	28
Cc1cccc(NC(=O)C2CCCN2S(=O)(=O)c2cccc3cccnc23)c1C (stereo unspecified)	/	.	.	.	/
Cc1ccc(F)cc1NC(=O)c1ccc(NS(=O)(=O)c2ccc(Br)s2)cc1	.	.	.	.	16
COc1ccc(-n2c(COc3ccccc3)nnc2SCC(=O)Nc2ccc3c(c2)OCCO3)cc1	/	.	.	.	/
COC(=O)C1CN(Cc2ccccc2)CCS(=O)(=O)N1Cc1cn(Cc2ccc(C)cc2)nn1 (stereo unspecified)	/	.	.	.	/
Cc1ccc(S(=O)(=O)N2c3ccccc3CC2C)cc1 (stereo unspecified)	.	.	.	.	.
COc1cccc(Nc2nc(-c3sc(C)nc3C)cs2)c1	.	.	.	.	12
CC1=NN(C(N)=S)C(=O)C1N=Nc1ccc(C)c(Br)c1 (stereo unspecified)	.	.	.	.	12
COc1ccc(OC)c(S(=O)(=O)N2CCC(C(=O)NCCc3ccc(OC)c(OC)c3)CC2)c1	.	.	.	.	11
Cc1cc(N2CCN(C(=O)Oc3ccc(-c4ccccc4)cc3)CC2)c2ccccc2n1	/	.	.	.	/
c1cc(-c2ccsc2)n2cnnc2c1	.	.	.	.	/
CC(=O)Nc1ccc(NC(=O)c2ccc(NS(=O)(=O)c3cc(C(C)(C)C)cc(C)c3C)cc2)cc1	.	.	.	.	26
CCOC(=O)CN1C(c2ccc(O)cc2)Nc2ccc(Br)cc2C1c1ccccc1 (stereo unspecified)	.	.	.	.	19.5
Cn1nc(C(=O)Nc2ccc(-n3cnnn3)cc2)c2ccccc2c1=O	.	.	.	.	.
COc1cc2c(cc1OC)C(SC)=NC1(CCCC1)C2	.	.	.	.	.
CC(C)n1nnnc1C1(C)CCCCC(=O)N1Cc1cccc(C(F)(F)F)c1 (stereo unspecified)	/	.	.	.	/
CC(C)N1CCCCC(NC(=O)c2ccc(Cl)cc2Cl)C1=O (stereo unspecified)	/	.	.	.	/
CCOC(=O)C(CNc1ccc(OCc2ccccc2)cc1)NC(=O)c1ccccc1 (stereo unspecified)	/	.	.	.	/
COc1ccc(NC(=O)Nc2cc(C)ccc2F)cc1	.	.	.	.	.
O=C1C[C@@H](C(=O)Nc2ccc(Cl)cc2)[C@@H](c2ccccc2)O1	/	.	.	.	/
COc1ccccc1CNC(=O)NC1CCN(CC(=O)Nc2ccc3c(c2)OCCO3)CC1	/	.	.	.	/
COc1ccc(C2CC(c3ccccc3Cl)=NN2c2ccc(S(N)(=O)=O)cc2)cc1 (stereo unspecified)	.	.	.	.	11
SMILES	FAS TE block	KLK7 zymogen act	ADAM17 inh	ADAM10 inh	GRIN3A LBD mod
O=C(Nc1cccc(C(F)(F)F)c1)C(Sc1ncnc2ccccc12)c1ccccc1 (stereo unspecified)	.	.	.	.	18
NS(=O)(=O)c1ccc(NC(=S)N2CCN(Cc3ccc(Cl)c(Cl)c3)CC2)cc1	.	.	.	.	25
O=C(Nc1cccc(O)c1)c1ccc(NC(=O)c2cccs2)cc1	.	.	.	.	36.5
CCOc1ccc(-c2c(C(=O)N/N=C/c3ccsc3)nnn2-c2nonc2N)cc1	.	.	.	.	12.7
Cn1c(N)c(C(=O)COC(=O)/C=C/c2ccc(Cl)c(Cl)c2)c(=O)n(C)c1=O	.	.	.	.	17
Cc1[nH]c2ccccc2c1C(=O)CSC(=S)N(C)C	.	.	.	.	16
CN1CCN(C2=C(Cl)C(=O)C(c3cnc(N4CCCCC4)s3)=C(Cl)C2=O)CC1	60	/	/	/	.
C=CCOC(=O)C1=C(C)NC(SCC(=O)Nc2ccc(C)c(Cl)c2)=C(C#N)C1c1ccco1 (stereo unspecified)	.	.	.	.	19.7
CCn1c(/N=C/c2ccccc2NS(=O)(=O)c2ccc(C)cc2)nc2ccccc21	.	/	/	/	13
N#Cc1ccccc1NC(=O)c1ccccc1OCC(=O)NCc1ccco1	.	/	/	/	.
NC(=O)Cn1nc(C(F)(F)F)c2c1CCCC2	.	.	.	.	27
O=C(O)CCCCCNc1nc2ncn(Cc3ccccc3)c2c(=O)[nH]1	.	.	.	.	.
COc1ccc([C@H]2Oc3cc(O)cc(O)c3C(=O)C2[C@@H]2C(=O)c3c(O)cc(O)cc3O[C@@H]2c2ccc(OC)cc2)cc1 (stereo partly specified)	/	.	.	.	28
COc1cc(NC(=O)CN2CCN(c3ccccc3F)CC2)c(C)cc1[N+](=O)[O-]	.	.	.	.	15
CCc1cccc(CC)c1NC(=O)C1SC(=Nc2ccccc2C)C(c2nc3ccccc3s2)=C1N (stereo unspecified)	.	.	.	22.4	19.3
COc1ccc2c(n1)Sc1nc3ccccc3nc1N2	.	.	.	.	34
COc1ccc(N2CCN(CCCNC(=O)COc3ccc(F)cc3)CC2)cc1	/	.	.	.	/
CCC[C@H]1[C@@H](NC(=O)c2cccnc2)CC[C@@]23CCCN2C(=O)CCC[C@@H]13	/	/	.	.	/
COc1ccc(-c2c(-c3ccc(OCC(=O)NN)cc3O)n[nH]c2C)cc1OC	.	.	.	.	.
Cc1ccc(-c2nc(=S)c3c(n2CCN2CCOCC2)CC(C)(C)OC3)cc1	.	.	.	.	.
O=C(NCc1ccco1)C1CCCN(S(=O)(=O)c2ccc(F)cc2)C1 (stereo unspecified)	/	.	.	.	/
NS(=O)(=O)c1cc2c(cc1Cl)NC(C1CC3C=CC1C3)NS2(=O)=O (stereo unspecified)	.	.	.	.	.
Cc1ccc(S(=O)(=O)Nc2ccc(C(=O)NCc3ccccn3)cc2)cc1	.	.	.	.	13
O=C(NC(NC(=S)Nc1ccccc1C(=O)O)C(Cl)(Cl)Cl)c1ccco1 (stereo unspecified)	.	.	.	.	.
Fc1ccc(NCc2nnc(SCc3ccccc3)o2)cc1	.	.	.	.	.
SMILES	FAS TE block	KLK7 zymogen act	ADAM17 inh	ADAM10 inh	GRIN3A LBD mod
CCOc1ccc(NC(=O)c2ccc(NC(=S)NC3CC3)cc2)cc1	.	.	.	.	31
O=C(c1ccc(NS(=O)(=O)c2cccs2)cc1)N1CCOCC1	.	.	.	.	11
Cc1ccc(-c2cc(NC=O)c3ncc(-c4cccc(C(=O)N(C)C)c4)n3c2)cc1	.	.	.	.	/
O=C(c1ccccc1)N1CCN=C1SCc1ccc([N+](=O)[O-])cc1	.	.	.	.	24
Clc1ccccc1/C=N/N1CCN(Cc2ccccc2)CC1	.	.	.	.	.
COc1ccc(CCN=C(N)NS(=O)(=O)c2ccc3ccccc3c2)cc1	.	.	.	.	18

Assay outcomes: PubChem BioAssay, several laboratories
